The target in assay [1] is Lysosomal acid glucosylceramidase (Homo sapiens) (UniProt P04062). Kind of assay: Glucocerebrosidase-p2 (AID 348; in the data active = potency below about 10 µM; also: potency is read from the fitted curve at half-maximal effect). The note with it: purified GBA, blue fluorogenic substrate, 40 min. A digest of the protocol:
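Normal human glucocerebrosidase (0.2 nM) with blue fluorogenic substrate (80 uM final) in citrate/phosphate pH 5.9 with 10mM sodium taurocholate, 0.01% tween-20; 40 min RT, NaOH/glycine stop; fluorescence Ex 365/Em 440; AC50 from a titration from 0.6 nM upwards.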

Assay [2] is described as follows: AP1 Signaling Pathway (AID 357).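 Also: ME-180 reporter cells stimulated with EGF at its EC50 level; % is scaled to controls: 0 for no effect and ±100 for the full control effect.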 Conditions: ME-180 AP-1-bla reporter, EGF-induced, beta-lactamase ratio, 5 h; at 7.69 µM (top of the series) unless noted. The method, boiled down: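 Titration-series screen for positive or negative modulators of EC50 EGF-induced signaling in ME-180 cells carrying an AP-1-driven beta-lactamase reporter. After 5 hours at 37 degrees Celsius, CCF4 460nm/530nm emission ratio gave %Activity; AC50 values derived.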

The target of assay [3] is Cytochrome P450 1A2 (Homo sapiens) (UniProt P05177). Kind of assay: p450-cyp1a2 (AID 410; calls by dose curve; also: potency is read from the fitted curve at half-maximal effect). The note with it: recombinant CYP1A2, luciferin-ME demethylation, luminescence; series mostly up to 57 µM. The method, boiled down:
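O-Demethylation of luciferin 6' methyl ether by human CYP1A2 is monitored as luciferase luminescence. Substrate sits at Km (100uM); enzyme is 20nM. Values are scaled to 57 uM furafylline as maximal inhibition.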

The nature of assay [4]: NFAT Signaling Pathway (AID 444).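 Also: carbachol stimulus at about its EC50 of 1 µM final; % is scaled to controls: 0 for no effect and ±100 for the full control effect.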 Conditions: Jurkat NFAT-bla M1, carbachol, beta-lactamase ratio, 5 h; at 7.69 µM (top of the series) unless noted. The method, boiled down: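 Jurkat cells with NFAT-driven β-lactamase reporter and co-expressed M1 receptor, stimulated with carbachol (final 1 uM, ~EC50), compound titration, 5 h at 37 °C. CCF4 loaded 1 h at RT; 460/530 nm ratio gave %activity and AC50.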

Assay [5] can be described thus: Stat Signaling Pathway (AID 446).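 Also: ME-180 cervical cancer cells given 40 pM IL-6 alongside compound; SIE-controlled beta-lactamase reporter measured as 460/530 nm FRET emission ratio; % is scaled to controls: 0 for no effect and ±100 for the full control effect.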 The note with it: ME-180 (cervical carcinoma) SIE beta-lactamase reporter, IL-6 stimulated, 5 h; at 7.69 µM (top of the series) unless noted. A digest of the protocol:
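Compound effects on IL-6-induced STAT reporter activity were measured in ME-180 cells. After overnight culture, cells were co-treated with 40 pM IL-6 for 5 hrs before beta-lactamase substrate loading at room temperature.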

Assay [6] addresses Glucocorticoid receptor (Homo sapiens) (UniProt P04150). Kind of assay: GR-GFP Redistribution (AID 450;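 active = compounds whose dose series gives a full or clear partial fitted curve of increased nuclear translocation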; also: potency is read from the fitted curve at half-maximal effect). The note with it: U2OS GR-GFP nuclear translocation, laser cytometry, 2 h.
Assay [7] has the same target. Kind of assay: GR-EFC Redistribution (AID 451; calls by dose curve; also: potency is read from the fitted curve at half-maximal effect). Conditions: CHO-K1 GR-EFC translocation, beta-gal luminescence, 2 h. A digest of the protocol: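 CHO-K1 cells expressing nuclear EA and GR-ED fragments of b-gal; compounds titrated up to 46 uM final, 2 h at 37 C. GR nuclear translocation read as complemented b-gal luminescence after 1 h RT detection.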
Assay [8] addresses Mitogen-activated protein kinase 10 (Mus musculus) (UniProt Q61831). Kind of assay: JNK3 AlphaScreen Assay (AID 530).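 Also: kinase came from lysate of stimulated human HepG2 cells; signal reports phosphorylation of biotinylated GST-cJun 1-79 at Ser73 with 10 µM ATP; % is scaled to controls: 0 for no effect and ±100 for the full control effect.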 The note with it: JNK3 lysate, c-Jun phosphorylation; series mostly up to 57.1 µM. The method, boiled down: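 Activity was read by AlphaScreen after JNK3-containing HepG2 lysate (cytokine pre-activated) phosphorylated biotinylated GST-cJun with 10 uM ATP at room temperature. Phospho-Ser73 cJun antibody with Protein-A acceptor beads provided detection.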
In general terms: Bead proximity is the source of the signal in Alpha formats.

Assay [9] has as its target 3',5'-cyclic-AMP phosphodiesterase 4B (Homo sapiens) (UniProt Q07343). Kind of assay: qHTS Assay for Inhibitors of PDE-IV (AID 607; active = well fitted activation curve with a large enough effect in the main read-out, with a control signal flat, not every such curve was filed as active; also: % of control where 0% means no effect). The note with it: HEK293 ACTOne CNG channel cells, membrane potential fluorescence; series mostly up to 22.9 µM. The method, boiled down: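 ACTOne HEK293 cells carry a modified cAMP-gated CNG channel and express endogenous PDE4; plated 1000 cells/well, compounds up to 22.9 uM final. Membrane-potential dye fluorescence (ex 535/em 590) was read; parental cells received 10 uM forskolin + 100 uM RO 20-1724.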
On the technique in general: qHTS replaces the single test concentration by a dilution series.

Assay [10] can be described thus: Counterscreen qHTS for small molecule stabilizers of the endoplasmic reticulum resident proteome: GLuc-NoTag assay (AID 1508627; active = well fitted curve in the direction sought with a large enough effect; an effect the other way counts as inactive or inconclusive;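 also: 0% = thapsigargin alone and -100% = DMSO vehicle control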). The note with it: Gaussia luciferase NoTag secretion counterscreen, luminescence, thapsigargin 100 nM for final 4 h; series mostly up to 76.4 µM. The method, boiled down:
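Counterscreen line: SH-SY5Y-GLuc-NoTag. Seed, 5 h; compound, 19 h; thapsigargin 100 nM, 4 h; 37C/5% CO2. Readout: secreted GLuc luminescence, coelenterazine 0.07x final, no lysis.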
On the technique in general: The purpose of a counterscreen is to sort out artefacts and off-target activity.

Assay [11] can be described thus: Cell Viability qHTS for small molecule stabilizers of the endoplasmic reticulum resident proteome (AID 1508629; active = well fitted curve in the direction sought with a large enough effect; an effect the other way counts as inactive or inconclusive). Conditions: cell viability counter-screen, 100 nM thapsigargin for final 4 h.
The nature of assay [12]: Confirmatory qHTS for small molecule stabilizers of the endoplasmic reticulum resident proteome: Secreted ER Calcium Modulated Protein (SERCaMP) assay (AID 1508628; active = well fitted curve in the direction sought with a large enough effect; an effect the other way counts as inactive or inconclusive; also: nearly all actives have a fitted effect of over 40% in size; also: potency is read from the fitted curve at half-maximal effect). The note with it: SERCaMP secreted luciferase ER calcium/proteostasis reporter; series mostly up to 76.3 µM. The method, boiled down:
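Reporter secretion upon ER calcium depletion (100 nM thapsigargin, 4 h, 37C) is measured as medium luminescence with coelenterazine, after 16 h compound pretreatment of SH-SY5Y-GLuc-SERCaMP cells; primary at three concentrations up to 38.3 uM, follow-up at 11 (up to 76.6 uM).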

For assay [13], the target named is Cytochrome P450 2C9 (Homo sapiens) (UniProt P11712). Kind of assay: qHTS Assay for Inhibitors and Substrates of Cytochrome P450 2C9 (AID 883; active = well fitted curve in the direction sought with a large enough effect; an effect the other way counts as inactive or inconclusive; also: % is scaled to controls: 0 for no effect and ±100 for the full control effect; nearly all actives have a fitted effect of over 60% in size). Conditions: recombinant CYP2C9, luciferin-H luminescence, 60 min; series mostly up to 57.1 µM. The method, boiled down: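 Human CYP2C9 (10nM) with Luciferin-H at 100uM (its KM) in 25mM KPO4; compound preincubated 10 min at 37C, then NADPH regeneration for 60 min at 37C. Luciferin read by luminescence after detection reagent; normalized to 57uM sulphaphenazole as full inhibition.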
Cytochrome P450 2C9 (Homo sapiens), sequence (P11712 whole entry, looked up): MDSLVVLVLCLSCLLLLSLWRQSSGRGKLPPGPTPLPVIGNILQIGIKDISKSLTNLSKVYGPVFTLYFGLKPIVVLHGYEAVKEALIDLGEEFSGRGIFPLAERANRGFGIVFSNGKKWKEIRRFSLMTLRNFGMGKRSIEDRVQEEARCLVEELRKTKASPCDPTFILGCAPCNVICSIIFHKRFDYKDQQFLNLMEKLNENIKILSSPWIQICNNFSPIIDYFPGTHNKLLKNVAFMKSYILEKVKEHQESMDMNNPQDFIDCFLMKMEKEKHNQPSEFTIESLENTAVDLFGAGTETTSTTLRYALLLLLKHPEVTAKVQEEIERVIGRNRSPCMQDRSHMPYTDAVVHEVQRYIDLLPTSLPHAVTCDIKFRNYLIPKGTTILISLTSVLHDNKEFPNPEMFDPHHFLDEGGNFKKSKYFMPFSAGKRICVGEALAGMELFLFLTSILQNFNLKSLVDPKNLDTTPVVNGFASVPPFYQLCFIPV

The nature of assay [14]: qHTS Assay for Lipid Storage Modulators (AID 1519; calls by dose curve). Conditions: Drosophila S3 cells, BODIPY lipid droplet/cell ratio, laser cytometry, cells loaded with oleic acid; for activity change, negative = inhibition: at 57.5 µM (top of the series). A digest of the protocol: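 Cells seeded at 5,000 per well were treated with compounds over a concentration series and loaded with oleic acid (400 uM, as added). Lipid droplet fluorescence (488 nm excitation, 500-530 nm channel) was read by laser-scanning cytometry and normalized to 20 uM Triacsin C.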

Assay [15] concerns the target Dual specificity protein kinase CLK4 (Homo sapiens) (UniProt Q9HAZ1). Kind of assay: qHTS Assay for Inhibitors of CDC-like Kinase 4 (ADP-Glo Assay) (AID 1771; active = well fitted curve in the direction sought with a large enough effect; an effect the other way counts as inactive or inconclusive; also: % is scaled to controls: 0 for no effect and ±100 for the full control effect; nearly all actives have a fitted effect of over 70% in size). The note with it: recombinant CLK4, ADP-Glo luminescence; series mostly up to 80 µM. The method, boiled down: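 Compounds are pin-transferred onto substrate mix (100 uM RS peptide, 1 uM ATP), then 25 nM Clk4 is added. After 1 hr at room temperature, ADP-Glo reagent runs 45 min, detection reagent 30 min, then luminescence is read.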

Assay [16] addresses Ubiquitin carboxyl-terminal hydrolase 1 (Homo sapiens) (UniProt O94782). Kind of assay: Inhibitors of USP1/UAF1: Pilot qHTS (AID 504865; active = well fitted curve in the direction sought with a large enough effect; an effect the other way counts as inactive or inconclusive;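 also: rhodamine fluorescence freed from ubiquitin-rhodamine substrate followed over time; top concentration of the series differs between compounds; % is scaled to controls: 0 for no effect and ±100 for the full control effect; nearly all actives have a fitted effect of over 35% in size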). Conditions: purified USP1/UAF1, Ub-rhodamine cleavage fluorescence; series mostly up to 54.9 µM. A digest of the protocol:
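Deubiquitinase activity followed as kinetic rhodamine fluorescence release from 150 nM Ub-Rho. 1 nM USP1/UAF1 with compound, after 15 min room-temperature preincubation, in HEPES pH 7.8 buffer containing TCEP, EDTA, BSA and Tween-20.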

For assay [17], the target named is Cytochrome P450 3A4 (Homo sapiens) (UniProt P08684). Kind of assay: qHTS Assay for Inhibitors and Substrates of Cytochrome P450 3A4 (AID 884; active = well fitted curve in the direction sought with a large enough effect; an effect the other way counts as inactive or inconclusive; also: potency is read from the fitted curve at half-maximal effect; nearly all actives have a fitted effect of over 50% in size). Conditions: recombinant CYP3A4, Luciferin-PPXE luminescence; series mostly up to 57.1 µM. The method, boiled down:
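Luminescent readout of luciferin produced by CYP3A4 (20 nM) dealkylation of Luciferin-PPXE, 25 uM (its KM). NADPH-driven reaction ran 60 min at RT after 10 min compound preincubation; data scaled to 57 uM ketoconazole as 100% inhibition.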

The target is the same in assay [18]. Kind of assay: qHTS Assay for Activators of Cytochrome P450 3A4 (AID 885; active = well fitted curve in the direction sought with a large enough effect; an effect the other way counts as inactive or inconclusive; also: nearly all actives have a fitted effect of over 65% in size). Conditions: recombinant CYP3A4, Luciferin-PPXE luminescence, 60 min; series mostly up to 57.1 µM. A digest of the protocol:
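CYP3A4 activity: Luciferin-PPXE O-dealkylation, 25uM substrate, 200mM KPO4, RT throughout. Read-out is luciferase luminescence; higher values reflect activation.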

Where [19] appears, read: measured here: cell count channel max response.
Where [20] appears, read: measured here: lipid channel max response.

Molecules are shown by their SMILES. Results filed as inconclusive are left out. Calls of active or inactive are those of the source. Unless noted, calls follow the shape of the dose curve; as a rule, active = well fitted curve in either direction with a large enough effect (not every such curve was filed as active); inconclusive = small, poorly fitted or top-dose-only effect, or another doubt; inactive = flat fitted curve, though single readings scatter. Where only a bound is given, the exact number is not on record here.

Lysosomal acid glucosylceramidase (Homo sapiens), sequence (P04062 whole entry, looked up): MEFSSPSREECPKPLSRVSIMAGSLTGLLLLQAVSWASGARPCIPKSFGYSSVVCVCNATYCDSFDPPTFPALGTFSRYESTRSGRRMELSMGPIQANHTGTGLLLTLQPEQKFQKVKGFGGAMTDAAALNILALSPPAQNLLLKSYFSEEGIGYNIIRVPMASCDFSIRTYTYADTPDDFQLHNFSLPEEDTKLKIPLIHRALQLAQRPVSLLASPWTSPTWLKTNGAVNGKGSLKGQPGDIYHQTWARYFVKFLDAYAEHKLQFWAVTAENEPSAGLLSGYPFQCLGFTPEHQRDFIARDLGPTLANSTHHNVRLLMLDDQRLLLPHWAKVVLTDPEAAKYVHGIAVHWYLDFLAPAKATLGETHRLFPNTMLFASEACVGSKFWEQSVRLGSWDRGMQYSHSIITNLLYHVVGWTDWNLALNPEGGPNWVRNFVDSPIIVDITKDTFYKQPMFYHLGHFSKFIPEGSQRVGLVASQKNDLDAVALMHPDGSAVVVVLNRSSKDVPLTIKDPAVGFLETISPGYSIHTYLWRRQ
Glucocorticoid receptor (Homo sapiens), sequence (P04150 whole entry, looked up, the tested form may be a part): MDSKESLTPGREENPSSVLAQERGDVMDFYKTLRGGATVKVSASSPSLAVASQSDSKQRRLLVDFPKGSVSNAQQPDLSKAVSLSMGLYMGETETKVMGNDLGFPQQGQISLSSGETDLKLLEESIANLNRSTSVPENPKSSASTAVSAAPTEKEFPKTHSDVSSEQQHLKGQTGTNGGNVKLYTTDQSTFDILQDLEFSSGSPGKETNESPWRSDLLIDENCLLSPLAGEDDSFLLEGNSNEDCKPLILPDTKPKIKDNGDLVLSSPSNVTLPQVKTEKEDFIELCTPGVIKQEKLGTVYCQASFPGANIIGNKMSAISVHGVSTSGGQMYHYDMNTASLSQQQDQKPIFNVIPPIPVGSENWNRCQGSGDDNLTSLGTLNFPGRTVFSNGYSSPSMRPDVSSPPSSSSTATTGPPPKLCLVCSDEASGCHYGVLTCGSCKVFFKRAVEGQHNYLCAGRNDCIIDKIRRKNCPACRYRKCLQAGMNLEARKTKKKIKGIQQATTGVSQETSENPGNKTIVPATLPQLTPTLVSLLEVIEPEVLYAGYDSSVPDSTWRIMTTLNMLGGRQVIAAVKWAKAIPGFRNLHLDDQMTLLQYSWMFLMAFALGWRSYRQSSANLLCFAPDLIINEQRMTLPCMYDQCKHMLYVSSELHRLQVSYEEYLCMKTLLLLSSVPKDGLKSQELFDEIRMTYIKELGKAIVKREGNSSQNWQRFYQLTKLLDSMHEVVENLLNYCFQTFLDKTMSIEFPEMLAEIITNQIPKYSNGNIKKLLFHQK
3',5'-cyclic-AMP phosphodiesterase 4B (Homo sapiens), sequence (Q07343 whole entry, looked up): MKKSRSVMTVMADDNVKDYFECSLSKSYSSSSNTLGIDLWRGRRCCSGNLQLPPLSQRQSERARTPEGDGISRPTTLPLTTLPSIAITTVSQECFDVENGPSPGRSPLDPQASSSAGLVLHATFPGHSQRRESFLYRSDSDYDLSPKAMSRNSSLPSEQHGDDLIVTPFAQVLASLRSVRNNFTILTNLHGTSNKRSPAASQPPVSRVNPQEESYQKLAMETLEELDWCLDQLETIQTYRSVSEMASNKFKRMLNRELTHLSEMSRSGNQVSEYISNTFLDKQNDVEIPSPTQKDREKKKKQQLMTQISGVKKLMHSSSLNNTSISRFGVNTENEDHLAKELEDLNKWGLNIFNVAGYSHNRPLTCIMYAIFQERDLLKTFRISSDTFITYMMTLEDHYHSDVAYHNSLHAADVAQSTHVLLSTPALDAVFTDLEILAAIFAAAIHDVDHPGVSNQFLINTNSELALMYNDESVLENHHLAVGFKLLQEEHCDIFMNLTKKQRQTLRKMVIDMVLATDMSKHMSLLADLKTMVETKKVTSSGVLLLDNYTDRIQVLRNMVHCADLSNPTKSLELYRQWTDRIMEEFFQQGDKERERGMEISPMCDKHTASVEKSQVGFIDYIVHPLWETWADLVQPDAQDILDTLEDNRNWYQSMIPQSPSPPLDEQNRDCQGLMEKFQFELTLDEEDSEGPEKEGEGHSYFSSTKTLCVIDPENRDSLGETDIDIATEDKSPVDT
Cytochrome P450 1A2 (Homo sapiens), sequence (P05177 whole entry, looked up): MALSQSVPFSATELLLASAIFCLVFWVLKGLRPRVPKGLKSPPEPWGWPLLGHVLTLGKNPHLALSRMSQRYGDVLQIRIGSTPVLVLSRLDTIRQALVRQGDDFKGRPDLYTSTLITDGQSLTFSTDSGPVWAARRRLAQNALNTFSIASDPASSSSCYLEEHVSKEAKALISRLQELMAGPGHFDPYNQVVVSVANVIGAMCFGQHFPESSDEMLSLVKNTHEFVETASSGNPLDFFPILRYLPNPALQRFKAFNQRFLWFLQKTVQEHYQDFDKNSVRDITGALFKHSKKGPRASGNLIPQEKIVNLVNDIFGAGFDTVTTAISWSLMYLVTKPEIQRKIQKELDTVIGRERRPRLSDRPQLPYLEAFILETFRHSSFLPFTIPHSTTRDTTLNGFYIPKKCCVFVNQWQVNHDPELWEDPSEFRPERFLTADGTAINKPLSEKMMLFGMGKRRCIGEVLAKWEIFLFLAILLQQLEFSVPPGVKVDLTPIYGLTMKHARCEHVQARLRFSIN
Cytochrome P450 3A4 (Homo sapiens), sequence (P08684 whole entry, looked up): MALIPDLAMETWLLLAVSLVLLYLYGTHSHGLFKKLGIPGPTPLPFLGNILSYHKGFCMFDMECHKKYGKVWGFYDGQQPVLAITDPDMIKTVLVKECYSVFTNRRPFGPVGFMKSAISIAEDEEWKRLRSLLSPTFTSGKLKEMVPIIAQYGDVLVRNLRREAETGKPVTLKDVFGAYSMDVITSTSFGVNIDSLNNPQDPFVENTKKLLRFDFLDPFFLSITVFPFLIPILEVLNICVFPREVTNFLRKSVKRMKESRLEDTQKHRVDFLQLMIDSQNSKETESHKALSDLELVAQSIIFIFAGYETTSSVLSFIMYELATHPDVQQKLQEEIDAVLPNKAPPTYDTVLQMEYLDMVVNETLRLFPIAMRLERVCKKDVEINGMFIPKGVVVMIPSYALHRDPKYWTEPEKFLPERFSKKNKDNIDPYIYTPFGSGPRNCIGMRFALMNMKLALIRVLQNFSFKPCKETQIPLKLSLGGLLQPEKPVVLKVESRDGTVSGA
Dual specificity protein kinase CLK4 (Homo sapiens), sequence (Q9HAZ1 whole entry, looked up): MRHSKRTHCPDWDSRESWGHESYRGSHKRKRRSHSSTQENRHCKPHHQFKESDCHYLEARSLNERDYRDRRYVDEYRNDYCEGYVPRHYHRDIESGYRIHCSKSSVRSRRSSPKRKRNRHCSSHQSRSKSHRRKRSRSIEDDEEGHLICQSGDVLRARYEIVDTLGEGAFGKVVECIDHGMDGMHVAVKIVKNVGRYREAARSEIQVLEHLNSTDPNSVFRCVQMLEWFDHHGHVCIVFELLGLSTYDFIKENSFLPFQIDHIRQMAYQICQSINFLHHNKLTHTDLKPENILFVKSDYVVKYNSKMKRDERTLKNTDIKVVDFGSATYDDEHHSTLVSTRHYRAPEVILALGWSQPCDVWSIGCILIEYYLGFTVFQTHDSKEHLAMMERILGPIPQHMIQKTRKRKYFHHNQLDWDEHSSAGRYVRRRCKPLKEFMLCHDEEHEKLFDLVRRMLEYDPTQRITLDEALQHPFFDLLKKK
Ubiquitin carboxyl-terminal hydrolase 1 (Homo sapiens), sequence (O94782 whole entry, looked up): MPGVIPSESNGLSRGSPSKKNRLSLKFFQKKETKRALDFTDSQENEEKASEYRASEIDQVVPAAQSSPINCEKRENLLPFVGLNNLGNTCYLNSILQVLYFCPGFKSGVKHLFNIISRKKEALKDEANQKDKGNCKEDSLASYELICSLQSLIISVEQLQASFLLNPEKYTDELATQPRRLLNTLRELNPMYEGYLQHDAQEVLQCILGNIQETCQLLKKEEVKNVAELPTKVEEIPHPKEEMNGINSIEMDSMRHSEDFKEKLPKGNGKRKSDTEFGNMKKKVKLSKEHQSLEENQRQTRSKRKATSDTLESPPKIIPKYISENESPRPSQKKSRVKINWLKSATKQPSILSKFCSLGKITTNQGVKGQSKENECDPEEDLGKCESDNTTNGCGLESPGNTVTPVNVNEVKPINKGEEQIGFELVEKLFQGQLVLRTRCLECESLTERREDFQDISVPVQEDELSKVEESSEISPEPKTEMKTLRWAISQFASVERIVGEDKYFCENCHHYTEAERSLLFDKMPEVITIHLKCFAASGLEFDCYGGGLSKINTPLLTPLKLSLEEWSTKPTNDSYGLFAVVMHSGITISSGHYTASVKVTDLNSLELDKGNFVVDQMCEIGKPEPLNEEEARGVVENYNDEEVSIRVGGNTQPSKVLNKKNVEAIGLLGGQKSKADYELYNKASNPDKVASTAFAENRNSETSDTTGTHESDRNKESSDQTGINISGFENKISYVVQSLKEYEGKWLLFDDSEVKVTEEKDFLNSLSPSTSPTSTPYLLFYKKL

As for `COc1ccc(-n2c(=O)cnc3cnc(N4CCNCC4)nc32)cc1`, the Potency was > 11.4 µM (inactive) in assay [1], 12.6 µM (active) in assay [3], > 9.22 µM (inactive) in assay [6] and > 46 µM (inactive) in assay [7]. Moreover, the activity change, negative = inhibition in assay [2] was -7.32% (inactive); in [4], 0.78% (inactive). For the same compound, the activity, negative = inhibition in assay [5] is -6.65% (inactive). In [8], the call was inactive. For the same compound, the Potency result in assay [9] and in assay [10] was “inactive” in each case. Also, in assay [11], the max response was 4.18% (inactive).
For the compound `C=C1CCC[C@]2(C)C[C@H]3OC(=O)[C@H](CNCCc4ccccc4OC)C3CC12` (stereo partly specified), the Potency result in assay [12] was “inactive”. Also, in [11], the max response is -12.1% (inactive).
Turning to `FC(F)(F)c1ccccc1-c1nccc(N2CCNCC2)n1`, the Potency in [1] is > 11.4 µM (inactive); in assay [3], 10 µM (active); in [6] it was > 46 µM (inactive); in assay [7] it was > 46 µM (inactive); in assay [12] it was 15.8 µM (active). The activity change, negative = inhibition in assay [2] is -4.79% (inactive); in assay [4], -3.28% (inactive); in assay [13] it was 37.4% [at 2.29 µM] (inactive); in [14] it was 4.7% (inactive). Besides, in [5], the activity, negative = inhibition was 9.61% (inactive). The result in assay [8] was inactive. Moreover, the Potency result in [9], in assay [15] and in [16] was “inactive” throughout. The max response in [14] (setting [19]) turned out to be 10.7%; in assay [14] (setting [20]), 12.2%.
On to `COc1ccc(Oc2ncc3nc(-c4ccccc4)c(=O)n(C4CC4)c3n2)cc1`, for which the Potency in assay [1] was > 11.4 µM (inactive); in assay [6], > 9.22 µM (inactive); in [7] it was > 46 µM (inactive). Moreover, the results for the activity change, negative = inhibition in assay [2] and in assay [4] were -15.8% (inactive) and 5.68% (inactive), respectively. Further, the activity, negative = inhibition in assay [5] is -1.16% (inactive). In assay [8], the compound was called inactive. The Potency entry in assay [9] and in assay [10] was “inactive” in each case. Further, the max response in assay [11] is 12.6% (inactive).
As for `O=c1cnc2cnc(N3CCNCC3)nc2n1Cc1ccc(F)cc1`, the Potency in assay [1] is > 11.4 µM (inactive); in assay [3] it was 15.8 µM (active); in assay [6] it was > 9.22 µM (inactive); in assay [7], > 46 µM (inactive); in [17], 7.94 µM (active). Besides, the activity change, negative = inhibition is -15.8% (inactive) in assay [2] and 7.02% (inactive) in [14]. Besides, the activity, negative = inhibition in assay [5] was -2.57% (inactive). Further, the outcome in assay [8] was inactive. Also, the Potency entry in [9], in [18], in assay [15], in assay [16] and in assay [10] was “inactive” each time. The figures for the max response in assay [14] (setting [19]) and in assay [14] (setting [20]) were 22.7% and 28.6%, respectively.
For `COc1ccc(-n2c(=O)c(C)nc3cnc(N4CCNCC4)nc32)cc1`, the Potency is > 11.4 µM (inactive) in assay [1], 15.8 µM (active) in assay [3], > 9.22 µM (inactive) in assay [6] and > 46 µM (inactive) in assay [7]. In addition, the activity change, negative = inhibition in assay [2] was -6.88% (inactive); in assay [4], -7.6% (inactive). Further, the activity, negative = inhibition in assay [5] was 7.09% (inactive). The compound was called inactive in assay [8]. In addition, the Potency entry in assay [18] and in assay [10] was “inactive” throughout.
`O=c1c(CCc2ccccc2)nc2cnc(N3CCNCC3)nc2n1Cc1ccc(F)cc1`: the activity change, negative = inhibition in [2] was -10.5% (inactive); in [14], 2.57% (inactive). For the same compound, the Potency was 10 µM (active) in [3], > 9.22 µM (inactive) in assay [6] and > 46 µM (inactive) in assay [7]. The activity, negative = inhibition in assay [5] is 16.5% (inactive). For the same compound, the result in assay [8] was inactive. For the same compound, the max response was 12.8% in [14] (setting [19]), 11.7% in assay [14] (setting [20]) and -14.8% (inactive) in assay [11]. Also, the Potency result in assay [12] was “inactive”.

The record behind these values is PubChem BioAssay (NCATS).
